From PubChem BioAssay
HTT cytoprotect = qHTS Multiplex Assay to Identify Dual Action Probes in a Cell Model of Huntington: Cytoprotection (ATP); PC12 HTT-Q103 induced, cytoprotection, ATP luminescence, 40 h; Potency, µM (doses to about 56.4 µM), without a hit: cytoprotection (ATP increase), usual class: activators; 230,000 tested, 0.14% active; also: % of control where 0% means no effect; nearly all actives have a fitted effect of over 45% in size
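Quantitative HTS on tebufenozide-induced (100 nM) PC12 cells expressing HTTQ103 exon 1–GFP; compounds tested as a concentration series; survival measured via cellular ATP.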
LMNA splice mod = qHTS Assay for Modulators of Lamin A Splicing; AID 1487, 2009; Potency, µM (top dose mostly 46.1 µM), inactives show top-dose ratio change, negative = inhibition, actives largely listed as inhibitors; HeLa LMNA splicing GFP/RFP minigene ratio, 48 h; 200,000 tested, 0.01% active; active = well fitted inhibition curve with a large enough effect in the signal ratio, with a control signal flat, not every such curve was filed as active; inconclusive = small, poorly fitted or top-dose-only effect, or effect the other way, or a change in a side signal; the % refers to the signal ratio; also: % is scaled to controls: 0 for no effect and ±100 for the full control effect
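S3 HeLa stable clones carrying a lamin A-EGFP splicing minigene plus DsRed2 were seeded at 600 cells/well in Opti-MEM with 2% FBS, pin-dosed and incubated 48 h at 37°C. Acumen cytometry (488 nm) gave the GFP/RFP total-intensity ratio.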
NPSR antag = qHTS Assay for Antagonists of the Neuropeptide S Receptor: cAMP Signal Transduction. Q6W5P4. CHO-NPSR cells, cAMP TR-FRET, antagonist mode. Potency, µM (doses to about 38.3 µM), without a hit: at the top dose activity change, negative = inhibition, most hits filed as inhibitors. 220,000 tested, 1% active. AID 1461, 2008; also: % is scaled to controls: 0 for no effect and ±100 for the full control effect; nearly all actives have a fitted effect of over 50% in size
Target sequence (Q6W5P4 whole entry, looked up): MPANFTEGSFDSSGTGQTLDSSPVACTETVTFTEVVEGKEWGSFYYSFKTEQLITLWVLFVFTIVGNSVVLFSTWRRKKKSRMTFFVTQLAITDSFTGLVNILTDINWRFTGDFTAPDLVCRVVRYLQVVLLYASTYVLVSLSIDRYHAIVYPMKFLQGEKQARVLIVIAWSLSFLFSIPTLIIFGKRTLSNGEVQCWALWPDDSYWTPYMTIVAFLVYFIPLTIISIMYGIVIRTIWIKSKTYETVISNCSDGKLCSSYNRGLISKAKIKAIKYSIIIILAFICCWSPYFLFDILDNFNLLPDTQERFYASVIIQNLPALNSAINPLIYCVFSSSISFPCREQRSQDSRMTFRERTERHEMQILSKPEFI
Epigenetic derep = Quantitative High-Throughput Screen for Regulators of Epigenetic Control; 280,000 tested, 0.2% active; murine LDR cells, GFP reporter derepression, 30 h; Potency, µM (top dose mostly 53.9 µM), for inactives: at the highest dose GFP activation, hits mostly activators; also: % of control where 0% means no effect; nearly all actives have a fitted effect of over 60% in size
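In this reporter-derepression format, murine cells bearing a silenced integrated CMV-GFP locus incubate with test compound (30 h, 37 C), then are washed and imaged; fluorescent objects of 20–120 um count as induced cells.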
HTT aggregate = qHTS Multiplex Assay to Identify Dual Action Probes in a Cell Model of Huntington: Aggregate Formation (GFP). Potency, µM (titrated, usually from 46.1 µM), without a hit: top-dose activity change, negative = inhibition, hits mostly inhibitors. PC12 HttQ103-GFP aggregates, Acumen cytometry, 40 h. 220,000 tested, 1.1% active; also: % is scaled to controls: 0 for no effect and ±100 for the full control effect; nearly all actives have a fitted effect of over 60% in size
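Huntingtin Q103 exon 1–GFP aggregates in induced PC12 cells (100 nM tebufenozide) were quantified by cytometry from lysates, with compounds dosed in titration.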
An asterisk follows results filed as active; ? = inconclusive; . = no result shown; [ ] = dose if it differs, or a comment. Shown are actives, neighbours in structure and some others; about 1.5% of the full set was active somewhere. Unless noted, calls follow the shape of the dose curve; as a rule, active = well fitted curve in the direction sought with a large enough effect; inconclusive = small, poorly fitted or top-dose-only effect, or another doubt; inactive = no such curve, though single readings can be large; an effect the other way counts as inactive or inconclusive. Potency is read from the fitted curve at half-maximal effect.

SMILES	HTT cytoprotect	LMNA splice mod	NPSR antag	Epigenetic derep	HTT aggregate
Cc1cccc(N2CCN(C(=O)c3ccc(NS(=O)(=O)c4c(C)noc4C)cc3)CC2)c1C	8%[10 µM]	-27%	-19%[46.1 µM]	-6%	20µM*
COc1cc(/C=C(\C#N)c2nc3ccccc3o2)ccc1O	0%[10 µM]	.	-44%	2.2µM*	4%[9.22 µM]
O=C(CCN1CCOCC1)Nc1cccc(Br)c1	-6%[0.074 µM]	-8%	-3%[46.1 µM]	0%	-18%
c1ccc2c(NC3CCNCC3)nc(-c3ccoc3)nc2c1	13%	-18%	.	.	.
CCC(=O)N1CCc2cc(S(=O)(=O)NCCC(=O)Nc3cccc(SC)c3)ccc21	.	.	.	-3%	.
Cc1nc(-n2[nH]c3c(c2=O)CCCC3)[nH]c(=O)c1Cc1ccccc1	-48%[10 µM]	?	7.9µM*	0%	?
CCOC(=O)c1nnc2c(-c3ccc(F)cc3)c(C)nn2c1N	.	.	.	-1%	.
CN(C)c1nc(=NCc2ccco2)ss1	-92%[10 µM]	.	?	?	0.89µM*
CCN(Cc1ccccc1)C(=O)CCS(=O)(=O)c1cc2c(cc1Cl)NC(=O)CO2	.	3%[46 µM]	.	1%	.
CC1CCN(S(=O)(=O)c2nnc(NC(=O)c3cccc(F)c3)s2)CC1	.	3%[46 µM]	.	13µM*	.
O=S(=O)(c1ccc(N2CCCC2)cc1)C(F)(F)F	-3%	?	29%[46.1 µM]	0%	10µM*
Cc1ccc([N+](=O)[O-])cc1N=Nc1c(-c2ccc([N+](=O)[O-])cc2)[nH]n(C(N)=S)c1=O	.	.	10µM*	0%	23%
COc1cc2ccccc2cc1C(=O)Nc1ccc2oc(-c3ccc(Cl)cc3)nc2c1	.	.	.	-2%	.
CCOC(=O)c1ccccc1-n1c(C)cc(C2N=C(N)Nc3nc4ccccc4n32)c1C (configuration not stated)	-6%	-2%	13µM*	1%	-2%
COC(=O)c1ccc(Nc2nc(-c3ccc(C)cc3)nc3ccccc23)cc1	.	.	.	-2%	.
O=c1cc(N2CCOCC2)oc2c(-c3ccccc3)cccc12	-106%	16µM*	-17%[46.1 µM]	-1%	.
O=C(CN1C(=O)c2ccccc2Sc2ccc(C(=O)N3CCOCC3)cc21)Nc1ccc(Cl)cc1F	.	7%[46 µM]	.	0%	.
N#CC(c1ccccc1)c1ccc2c(C(F)(F)F)cc(C(F)(F)F)nc2n1 (configuration not stated)	-70%	-2%	?	-5%	22µM*
Cc1ccc(-c2nc(Nc3ccc(N4CCOCC4)cc3)c3ccccc3n2)cc1	9%[10 µM]	.	13µM*	0%	-9%[9.22 µM]
COc1ccc2cc3c(N)nn(C(=O)Cc4ccc(Cl)cc4)c3nc2c1	15%	14%	-7%[46.1 µM]	3%	7.9µM*
Cc1ccc(C(=O)COC(=O)c2ccc3c(c2)C(=O)N(c2cccc4ncccc24)C3=O)cc1	28%[10 µM]	-9%	9%	-1%	20µM*
N#C/C(=N\Nc1cccc(C(F)(F)F)c1)C(=O)c1csc(-c2cccnc2)n1	11%[10 µM]	.	10µM*	0%	-20%[9.22 µM]
Cc1cc(=O)[nH]c(SCCCOc2ccccc2Cl)n1	-18%	-5%	-18%[46.1 µM]	1%	?
O=c1c2c3nc4ccccc4nc3n(/N=C/c3ccncc3)c2ncn1-c1ccccc1	-3%[10 µM]	.	?	2%	-12%[9.22 µM]
Clc1ccc(OCc2nc3ccccc3n2Cc2ccccc2)c(Cl)c1	.	.	.	-1%	.
CCc1cc(OCCCSc2nc(C)cc(=O)[nH]2)ccc1Cl	6%	?	15%[46.1 µM]	-3%	35µM*
Cc1nc2ncnn2c(N2CCCC(C(=O)Nc3ccc4c(c3)CCC4)C2)c1C (configuration not stated)	-2%[10 µM]	?	-29%[46.1 µM]	-4%	10µM*
O=C(O)c1cc(C(=O)O)nc(C(=O)O)c1	0%[10 µM]	.	.	.	.
COc1ccc(C(O)C2=CCCC2=O)cc1 (configuration not stated)	?	.	.	-2%	.
